Laboratory results: PubChem BioAssay AID1159580 (chemical genetic matrix, 2015)
“And” between values parts separate entries of the source, which are not always exact repeats. Identical values can stand only once. The campaign covered roughly 5,500 compounds. About 2,000 (36%) were called active. Roughly 18% stayed inconclusive and do not appear here. Cut-off read from the data, not from the text of the source: active = normalized growth mostly below about 0.91 (no sharp cut-off); inconclusive = no clear call, values can overlap the other calls; inactive = mostly above about 0.92. The list shows a part of the results.

Assay: chemical genetic growth profiling, strain panel (AID 1159580);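 note: tested at 20 µM; growth read once vehicle control cultures reached saturation at 30 °C; 1 = growth at the plate median or of vehicle wells; lower values mean less growth of the strain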
Details: growth OD

Measured: normalized growth

O=C(O)C1CCCNC1 (stereo unspecified)
inactive: S. cerevisiae deletion strains, locus YJR075W, strain HOC1, stronger effect = lower value 1.01 | S. cerevisiae deletion strains, locus YKL009W, strain mrt4, stronger effect = lower value 1.02 | S. cerevisiae deletion strains, locus YKL068W, stronger effect = lower value 1.01 | S. cerevisiae deletion strains, locus YKL085W, strain MDH1 (second series), stronger effect = lower value 1.01 | S. cerevisiae deletion strains, locus YKL085W, strain MDH1, stronger effect = lower value 1.01 | S. cerevisiae deletion strains, locus YKL160W, strain elf1, stronger effect = lower value 1.01 | S. cerevisiae deletion strains, locus YKL190W, strain CNB1, stronger effect = lower value 1.01 | S. cerevisiae deletion strains, locus YKR001C, strain vps1, stronger effect = lower value 1.01 | S. cerevisiae deletion strains, locus YKR026C, strain gcn3, stronger effect = lower value 1.03 | S. cerevisiae deletion strains, locus YKR091W, strain srl3, stronger effect = lower value 1.01 | S. cerevisiae deletion strains, locus YLL001W, strain dnm1, stronger effect = lower value 1.04 | S. cerevisiae deletion strains, locus YLL026W, stronger effect = lower value 1.01 | S. cerevisiae deletion strains, locus YLL041C, strain sdh2, stronger effect = lower value 1.02 | S. cerevisiae deletion strains, locus YLR027C, strain aat2, stronger effect = lower value 1.02 | S. cerevisiae deletion strains, locus YLR039C, strain RIC1, stronger effect = lower value 1.01 | S. cerevisiae deletion strains, locus YLR058C, strain SHM2, stronger effect = lower value 1.01 | S. cerevisiae deletion strains, locus YLR102C, strain apc9, stronger effect = lower value 1.01 | S. cerevisiae deletion strains, locus YLR113W, strain HOG1, stronger effect = lower value 1.05 | S. cerevisiae deletion strains, locus YLR221C, strain rsa3, stronger effect = lower value 1.01 | S. cerevisiae deletion strains, locus YLR258W, strain gsy2, stronger effect = lower value 1.02 | S. cerevisiae deletion strains, locus YLR262C, strain YPT6 (second series), stronger effect = lower value 1.01 | S. cerevisiae deletion strains, locus YLR262C, strain YPT6, stronger effect = lower value 1.05 | S. cerevisiae deletion strains, locus YLR268W, strain sec22, stronger effect = lower value 1.04 | S. cerevisiae deletion strains, locus YLR320W, strain mms22, stronger effect = lower value 1.02 | S. cerevisiae deletion strains, locus YLR330W, strain CHS5, stronger effect = lower value 1 | S. cerevisiae deletion strains, locus YLR342W, strain FKS1 (second series), stronger effect = lower value 0.997 | S. cerevisiae deletion strains, locus YLR342W, strain FKS1, stronger effect = lower value 1.01 | S. cerevisiae deletion strains, locus YLR357W, strain rsc2, stronger effect = lower value 1.03 | S. cerevisiae deletion strains, locus YLR370C, strain arc18, stronger effect = lower value 1.02 | S. cerevisiae deletion strains, locus YLR371W, strain rom2, stronger effect = lower value 1.03 | S. cerevisiae deletion strains, locus YLR384C, strain iki3, stronger effect = lower value 1.01 | S. cerevisiae deletion strains, locus YLR418C, strain cdc73, stronger effect = lower value 1.05 | S. cerevisiae deletion strains, locus YML016C, strain PPZ1, stronger effect = lower value 1.01 | S. cerevisiae deletion strains, locus YML032C, strain rad52, stronger effect = lower value 1.04 | S. cerevisiae deletion strains, locus YML120C, strain ndi1, stronger effect = lower value 1.01 | S. cerevisiae deletion strains, locus YML124C, strain tub3, stronger effect = lower value 1.01 | S. cerevisiae deletion strains, locus YMR058W, strain fet3, stronger effect = lower value 1.02 | S. cerevisiae deletion strains, locus YMR078C, strain ctf18, stronger effect = lower value 1.03 | S. cerevisiae deletion strains, locus YMR125W, strain sto1, stronger effect = lower value 1.02 | S. cerevisiae deletion strains, locus YMR129W, stronger effect = lower value 1.03 | S. cerevisiae deletion strains, locus YMR205C, strain PFK2, stronger effect = lower value 1.02 | S. cerevisiae deletion strains, locus YMR223W, strain ubp8, stronger effect = lower value 1.02 | S. cerevisiae deletion strains, locus YMR231W, strain pep5, stronger effect = lower value 1.01 | S. cerevisiae deletion strains, locus YMR263W, strain SAP30, stronger effect = lower value 1.01 | S. cerevisiae deletion strains, locus YMR307W, strain GAS1, stronger effect = lower value 0.992 and 0.991 | S. cerevisiae deletion strains, locus YNL067W, strain RPL9B, stronger effect = lower value 1.01 | S. cerevisiae deletion strains, locus YNL071W, strain lat1, stronger effect = lower value 1.02 | S. cerevisiae deletion strains, locus YNL128W, strain TEP1, stronger effect = lower value 1.02 and 0.999 | S. cerevisiae deletion strains, locus YNL153C, strain GIM3, stronger effect = lower value 1.01 and 1.02 | S. cerevisiae deletion strains, locus YNL175C, strain NOP13, stronger effect = lower value 1.02 | S. cerevisiae deletion strains, locus YNL183C, strain NPR1, stronger effect = lower value 0.935 | S. cerevisiae deletion strains, locus YNL197C, strain WHI3, stronger effect = lower value 1.01 | S. cerevisiae deletion strains, locus YNL209W, strain ssb2, stronger effect = lower value 1.02 | S. cerevisiae deletion strains, locus YNL224C, strain SQS1, stronger effect = lower value 1.03 | S. cerevisiae deletion strains, locus YNL233W, strain BNI4, stronger effect = lower value 1.01 | S. cerevisiae deletion strains, locus YNL248C, strain rpa49, stronger effect = lower value 1 | S. cerevisiae deletion strains, locus YNL250W, strain rad50, stronger effect = lower value 1.02 | S. cerevisiae deletion strains, locus YNL271C, strain bni1, stronger effect = lower value 1.02 | S. cerevisiae deletion strains, locus YNL298W, strain CLA4, stronger effect = lower value 1.02 | S. cerevisiae deletion strains, locus YNL307C, strain MCK1, stronger effect = lower value 1.03 | S. cerevisiae deletion strains, locus YNL322C, strain KRE1 (second series), stronger effect = lower value 1.02 | S. cerevisiae deletion strains, locus YNL322C, strain KRE1, stronger effect = lower value 1.01 | S. cerevisiae deletion strains, locus YNR049C, strain mso1, stronger effect = lower value 1.02 | S. cerevisiae deletion strains, locus YNR052C, strain pop2, stronger effect = lower value 1.02 | S. cerevisiae deletion strains, locus YOL006C, strain TOP1, stronger effect = lower value 1.07 | S. cerevisiae deletion strains, locus YOL012C, strain htz1 1.27 | S. cerevisiae deletion strains, locus YOL147C, strain pex11, stronger effect = lower value 1.02 | S. cerevisiae deletion strains, locus YOR001W, strain rrp6, stronger effect = lower value 1.02 | S. cerevisiae deletion strains, locus YOR061W, strain CKA2, stronger effect = lower value 1.01 | S. cerevisiae deletion strains, locus YOR069W, strain VPS5, stronger effect = lower value 1 | S. cerevisiae deletion strains, locus YOR070C, strain gyp1, stronger effect = lower value 1.02 | S. cerevisiae deletion strains, locus YOR080W, strain dia2, stronger effect = lower value 1.02 | S. cerevisiae deletion strains, locus YOR083W, strain WHI5 (second series), stronger effect = lower value 1.02 | S. cerevisiae deletion strains, locus YOR083W, strain WHI5, stronger effect = lower value 1.01 | S. cerevisiae deletion strains, locus YOR106W, strain vam3, stronger effect = lower value 1.01 | S. cerevisiae deletion strains, locus YOR136W, strain idh2, stronger effect = lower value 1.02 | S. cerevisiae deletion strains, locus YOR144C, strain elg1, stronger effect = lower value 1.02 | S. cerevisiae deletion strains, locus YOR184W, strain ser1, stronger effect = lower value 1.04 | S. cerevisiae deletion strains, locus YOR231W, strain MKK1, stronger effect = lower value 0.999 | S. cerevisiae deletion strains, locus YOR265W, strain rbl2, stronger effect = lower value 1.02 | S. cerevisiae deletion strains, locus YOR270C, strain vph1, stronger effect = lower value 1.04 | S. cerevisiae deletion strains, locus YOR290C, strain snf2, stronger effect = lower value 1.02 | S. cerevisiae deletion strains, locus YOR316C, strain cot1, stronger effect = lower value 1.02 | S. cerevisiae deletion strains, locus YPL051W, strain arl3, stronger effect = lower value 1.02 | S. cerevisiae deletion strains, locus YPL055C, strain LGE1, stronger effect = lower value 1.03 | S. cerevisiae deletion strains, locus YPL078C, strain atp4, stronger effect = lower value 1.03 | S. cerevisiae deletion strains, locus YPL106C, strain sse1, stronger effect = lower value 1.01 | S. cerevisiae deletion strains, locus YPL240C, strain hsp82, stronger effect = lower value 1.03 | S. cerevisiae deletion strains, locus YPL241C, strain CIN2, stronger effect = lower value 1.01 and 1 | S. cerevisiae deletion strains, locus YPL256C, strain CLN2, stronger effect = lower value 0.983 | S. cerevisiae deletion strains, locus YPR119W, strain clb2, stronger effect = lower value 1.03 | S. cerevisiae deletion strains, locus YPR141C, strain kar3, stronger effect = lower value 1.02 | S. cerevisiae deletion strains, locus YPR163C, strain tif3, stronger effect = lower value 1.03 | S. cerevisiae deletion strains, locus YPR167C, strain met16, stronger effect = lower value 1.03 | S. cerevisiae deletion strains, strain wtn01, stronger effect = lower value 1.02 | S. cerevisiae strains, strain wild type, stronger effect = lower value 1.01
